Hits are enriched below; roughly 4% of the tested compounds scored in any of these assays.
TWEAK-Fn14 inh – blocks TWEAK-Fn14 interaction in a reporter cell assay | TWEAK-stimulated Fn14 reporter cells, luciferase luminescence, 8 h | inhibition, % at 10 µM | 2% of 360,000 active | AID 1159606; in the data active = inhibition above about 50%
Peg3 promoter – reduces Peg3 promoter-driven luciferase expression in HeLa; inhibition, % at 20 µM; 1.7% of 360,000 active; HeLa PEG-Prom luciferase reporter, luminescence, overnight;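 active = inhibition of at least 50% at 20 µM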
HIF-2a inh – inhibitors of HIF-2a; 786-0 RCC cells HIF-2a reporter, luciferase luminescence, overnight; inhibition, % at 18.8 µM; 0.72% of 360,000 active;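 active = inhibition of the luminescence signal of 40% or more relative to plate controls, in a single-dose primary screen at 18.75 µM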
CF NFkB inh – inhibitors of cystic fibrosis induced NF-kB | KKLEB NF-kB-GFP reporter, PAF-induced, GFP fluorescence overnight | inhibition, % at 5 µM | 0.86% of 360,000 active | AID 588850;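 active = at least 50% inhibition at 5 µM, scaled per plate between neutral and stimulator controls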;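 note: PAF is a Pseudomonas aeruginosa culture filtrate used as stimulus; plate controls were PAF-stimulated DMSO wells for no effect and unstimulated DMSO wells for full effect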
TROY NFkB inh – inhibitors of TROY-dependent NF-kB signaling; 0.98% of 360,000 active; Q293 LMP1-TROYcd NF-kB luciferase reporter, 4 h; inhibition, % at 10 µM;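 active = compounds whose plate-normalised and pattern-corrected inhibition of the luciferase reporter signal at the single screening dose is 50% or more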
KKLEB tox – reduces viability of KKLEB cystic fibrosis airway cells. KKLEB CF airway cells viability, ATPlite luminescence, overnight; hits give low values; cells stimulated with P. aeruginosa culture filtrate. activity change (cytotoxicity), % at 5 µM. 0.36% of 360,000 active. AID 602141;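 active = corrected activity change at or below -50% at 5 µM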
Mdm2-MdmX confirm – Mdm2/MdmX (human) interaction inhibition, confirmed. shares compounds with HIF-2a inh. SaOS-2 split-luciferase Mdm2/MdmX complementation, luminescence. inhibition, % at 8 µM. 99% of 740 active;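 active = mean inhibition of the luminescence signal across two replicates at or above 26 percent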
Target sequence (O15151 whole entry, looked up): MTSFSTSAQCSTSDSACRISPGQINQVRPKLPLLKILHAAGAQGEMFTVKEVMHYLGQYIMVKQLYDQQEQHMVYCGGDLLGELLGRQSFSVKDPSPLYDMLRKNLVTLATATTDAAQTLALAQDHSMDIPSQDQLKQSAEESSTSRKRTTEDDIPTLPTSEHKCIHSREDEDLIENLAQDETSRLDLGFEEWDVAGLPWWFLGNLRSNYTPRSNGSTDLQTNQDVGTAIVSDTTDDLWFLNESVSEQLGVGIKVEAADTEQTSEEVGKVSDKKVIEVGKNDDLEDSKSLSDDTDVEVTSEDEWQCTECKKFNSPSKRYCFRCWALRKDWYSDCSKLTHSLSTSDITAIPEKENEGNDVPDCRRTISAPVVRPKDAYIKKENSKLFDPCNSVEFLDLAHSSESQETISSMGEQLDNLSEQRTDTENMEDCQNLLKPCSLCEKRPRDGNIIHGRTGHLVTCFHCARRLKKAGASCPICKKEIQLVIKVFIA
Target sequence (Q00987 whole entry, looked up): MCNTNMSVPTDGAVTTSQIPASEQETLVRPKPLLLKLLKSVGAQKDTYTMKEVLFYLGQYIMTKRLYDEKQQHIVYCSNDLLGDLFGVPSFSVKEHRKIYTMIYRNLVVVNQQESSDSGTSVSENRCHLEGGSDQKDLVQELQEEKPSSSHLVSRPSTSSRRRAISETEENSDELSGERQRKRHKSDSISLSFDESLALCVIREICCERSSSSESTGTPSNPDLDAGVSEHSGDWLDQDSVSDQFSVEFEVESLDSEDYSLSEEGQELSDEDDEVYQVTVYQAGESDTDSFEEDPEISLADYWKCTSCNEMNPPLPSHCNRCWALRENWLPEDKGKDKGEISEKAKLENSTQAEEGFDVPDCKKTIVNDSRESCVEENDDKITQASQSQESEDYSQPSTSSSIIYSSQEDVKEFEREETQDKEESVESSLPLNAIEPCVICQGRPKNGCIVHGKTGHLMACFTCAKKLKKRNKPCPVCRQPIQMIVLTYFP
HIF-2a conf – confirmation of HIF-2a inhibitors; shares compounds with HIF-2a inh; 786-0 RCC cells, HIF-2a luciferase reporter luminescence, overnight; inhibition, % at 18.8 µM; 56% of 1,800 active;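 active = mean inhibition across four replicates of at least 40 percent at the single tested concentration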
HIF-1a counter – HIF-1a inhibition counter-screen for HIF-2a hits; inhibition, % at 18.8 µM; shares compounds with HIF-2a inh; AID 651589; 72% of 1,800 active; MiaPaCa-2 HIF-1a luciferase reporter, desferoxamine, overnight;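 active = mean inhibition of the reporter signal across four replicates at the single tested dose of 50% or more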
An asterisk follows results filed as active; · = not tested or not shown.

SMILES | TWEAK-Fn14 inh | Peg3 promoter | HIF-2a inh | CF NFkB inh | TROY NFkB inh | KKLEB tox | HIF-2a conf | HIF-1a counter | others
CCOc1ccc2nc(Cl)c(C3CC(c4ccco4)=NN3S(C)(=O)=O)cc2c1 (stereo not drawn) | -16.0 | 1.4 | 44.8* | 1.1 | 57.2* | -9.1 | -3.2 | 35.3
O=[N+]([O-])c1ccccc1N/N=C/c1ccccc1 | 15.2 | -204.2 | -301.2 | -14.9 | -29.0 | 5.9 | · | ·
CC(C)(C)[C@H](N)C(=O)N[C@H]1CCC2C3CC=C4C[C@@H](O)CC[C@]4(C)C3CC[C@@]21C (stereo partly drawn) | -220.9 | 96.0* | 93.7* | -28.1 | -6.3 | -68.1* | 7.2 | 104.7* | Mdm2-MdmX confirm=103.2*
CCCCCc1c(C)nc(Nc2ccccc2)[nH]c1=O | 12.2 | -20.7 | -44.5 | 3.7 | 11.2 | 6.4 | · | ·
CCOC(=O)c1c2c(n(C)c1C)C(=O)C(=O)c1ccc(Br)cc1-2 | 86.9* | 101.0* | 11.5 | 97.3* | 44.6 | -78.4* | · | · | Mdm2-MdmX confirm=97.5*
COc1ccc(C)cc1Nc1n[n+](-c2ccccc2)c(-c2c(Cl)cccc2Cl)s1 | · | · | · | · | · | · | · | · | Mdm2-MdmX confirm=98.0*
CCc1ccc(N2C=C(C(=O)OC)C(c3ccc(OC)cc3)C(C#N)=C2N)cc1 (stereo not drawn) | · | · | 53.1* | · | · | · | 73.9* | 98.8*
COCCCNC(=O)/C(C#N)=C/c1cccc(NC(=O)c2ccccc2Cl)c1 | 12.8 | 5.7 | 20.9 | 24.4 | 3.5 | -20.6 | · | ·
Cc1c(OCC(=O)NCCCn2ccnc2)ccc2c3c(c(=O)oc12)CCCC3 | -41.5 | -0.5 | -2.4 | -51.4 | -15.1 | 11.7 | · | ·
O=c1c2ccccc2nc(SCc2nc(-c3ccccc3)no2)n1-c1ccc(F)cc1 | -13.3 | 27.8 | 22.6 | 1.7 | -0.9 | -14.2 | · | ·
Cc1c(N)cccc1[N+](=O)[O-] | 3.0 | 7.8 | -0.2 | -5.1 | -13.7 | 12.8 | · | ·
O=[N+]([O-])c1ccc(O)c(-c2cc(C(F)(F)F)nc(-c3ccccc3)n2)c1 | 74.7* | 79.1* | 27.0 | 72.1* | 8.3 | -65.0* | · | · | Mdm2-MdmX confirm=102.5*
FC(F)(F)c1cccc(Sc2nc(-c3ccccc3)nnc2C(F)(F)F)c1 | 17.8 | 36.3 | 44.5* | 9.7 | 23.2 | -0.9 | 6.1 | 69.9*
N=c1n(CC(=O)c2ccc(Br)cc2)c2ccccc2n1Cc1ccccc1 | -21.7 | 98.8* | -9.4 | -8.8 | -15.4 | -24.0 | · | · | Mdm2-MdmX confirm=102.0*
Clc1ccc2c(c1)-c1ccccc1C1=NCCN12 | -72.0 | 109.7* | 45.0* | -212.7 | -94.9 | -2.0 | -59.0 | 103.9*
Cc1ccc(C(=O)Nc2ncc(Cc3ccc(SC(F)F)cc3)s2)cc1 | -6.2 | -63.2 | -49.2 | 22.2 | -0.5 | -14.2 | · | ·
COc1ccc(-n2nnnc2S(=O)(=O)CC(=O)N2CCCCC2)cc1 | 96.5* | 102.8* | 90.4* | 82.7* | 57.0* | -53.6* | 17.5 | -4.7
COc1cc2c(cc1OC)C(c1ccccc1)N(C(=O)CCl)CC2 (stereo not drawn) | 5.4 | 102.0* | 92.6* | 21.7 | -7.4 | -8.4 | 99.2* | 106.2*
O=C(Nc1cccc(S(=O)(=O)NC2=NCCC2)c1)c1ccccc1F | -12.8 | 4.5 | -6.9 | 5.4 | -1.9 | -21.2 | · | ·
O=C(c1ccccc1)N1CCSc2sccc2C1=O | -3.6 | 26.5 | 65.3* | 22.3 | -39.9 | -11.5 | 71.1* | -16.2
CCCCNC(=O)C1C(c2ccccc2)=Nc2ccccc2N1C(=O)c1ccc(C)cc1 (stereo not drawn) | · | · | -17.8 | · | · | · | · | ·
Cc1c(Br)c(C(F)(F)F)nn1CC(=O)N1CCCC1 | 7.0 | -2.4 | 6.4 | -11.8 | 8.2 | 7.6 | · | ·
COc1ccc(O)c(C(=O)c2cnn(C(=O)c3cccc(S(=O)(=O)N(C)C)c3)c2)c1 | 34.7 | -27.0 | -3.1 | 23.9 | -18.6 | 16.7 | · | ·
O=[N+]([O-])c1cc(S(=O)(=O)N2CCCCCC2)ccc1F | -0.5 | 101.5* | 94.2* | 51.1* | 9.4 | -25.5 | 87.3* | 104.8*
Cc1ccnc(N/C=C(/NC(=O)c2ccccc2)C(=O)N/N=C\c2ccc(F)cc2)n1 | 100.5* | 15.9 | 66.5* | -2.2 | 80.2* | 2.4 | 68.7* | 87.6*
SMILES | TWEAK-Fn14 inh | Peg3 promoter | HIF-2a inh | CF NFkB inh | TROY NFkB inh | KKLEB tox | HIF-2a conf | HIF-1a counter | others
Cc1ccc(Cn2cc(CN(C)C3CN(Cc4cn(Cc5ccc(C)cc5)nn4)S(=O)(=O)C3)nn2)cc1 (stereo not drawn) | 2.0 | · | 8.6 | · | 1.2 | · | · | ·
COc1ccc2ccccc2c1CNC(C)c1ccccc1 (stereo not drawn) | 0.5 | 2.9 | 21.1 | -0.9 | 17.3 | 19.6 | · | ·
O=c1c2ccccc2nc2n1CC/C2=C\N1CCN(c2ccc([N+](=O)[O-])cc2)CC1 | 2.7 | -4.5 | -7.5 | -5.2 | 22.9 | -3.8 | · | ·
COc1cccc(N2CCN(c3cnc4ccccc4n3)CC2)c1 | -62.5 | -230.0 | -278.9 | -11.9 | -9.1 | 14.5 | · | ·
CC(=O)Oc1cccc(N2C(=O)c3cccc4c([N+](=O)[O-])ccc(c34)C2=O)c1 | -90.5 | 28.6 | 26.3 | 35.2 | 27.0 | -8.5 | · | ·
O=C(O)c1cccc(-c2nnn(Cc3ccccc3Cl)n2)c1 | -0.1 | 28.0 | 64.7* | -7.9 | -42.3 | -5.3 | 62.9* | -37.6
CCN(C(=O)COC(=O)c1cnccn1)c1cccc2ccccc12 | 7.4 | -3.2 | 20.4 | -0.3 | -7.0 | -2.1 | · | ·
COC(=O)c1cc(S(=O)(=O)NCCc2ccc(C)cc2)c[nH]1 | 1.9 | 1.3 | 19.3 | 0.7 | 8.4 | 6.9 | · | ·
COC(=O)COc1ccc(S(=O)(=O)N2CCN(c3ccccc3F)CC2)cc1C | 19.7 | 6.8 | 53.0* | 2.3 | 10.6 | -8.8 | 5.1 | -7.5
O=C(Nc1ccccc1)Nc1ccc2ccccc2n1 | -26.2 | -56.9 | -121.9 | -12.7 | -25.7 | -7.7 | · | ·
COC(=O)c1ccccc1S(=O)(=O)NCc1nc2nc(C)cc(C)n2n1 | 1.7 | 3.5 | 11.7 | -34.7 | 17.4 | 22.0 | · | ·
Cc1ccc(NC(=O)CCN2CCCCC2)cc1 | 99.6* | 34.0 | 61.2* | -6.2 | 68.9* | -2.6 | 55.1* | 73.2*

Screens from PubChem.
